Compounds with a hit are over-represented: about 12% of the library has one in this group of screens.
USP30 block: inhibitors of human USP30 deubiquitinase; Ubiquitin carboxyl-terminal hydrolase 30 (Homo sapiens), Q70CQ3; 47,000 compounds, 5.3% hits; inhibition, % at 25 µM; purified USP30, Ub-rhodamine cleavage fluorescence
Target sequence (Q70CQ3 whole entry, looked up): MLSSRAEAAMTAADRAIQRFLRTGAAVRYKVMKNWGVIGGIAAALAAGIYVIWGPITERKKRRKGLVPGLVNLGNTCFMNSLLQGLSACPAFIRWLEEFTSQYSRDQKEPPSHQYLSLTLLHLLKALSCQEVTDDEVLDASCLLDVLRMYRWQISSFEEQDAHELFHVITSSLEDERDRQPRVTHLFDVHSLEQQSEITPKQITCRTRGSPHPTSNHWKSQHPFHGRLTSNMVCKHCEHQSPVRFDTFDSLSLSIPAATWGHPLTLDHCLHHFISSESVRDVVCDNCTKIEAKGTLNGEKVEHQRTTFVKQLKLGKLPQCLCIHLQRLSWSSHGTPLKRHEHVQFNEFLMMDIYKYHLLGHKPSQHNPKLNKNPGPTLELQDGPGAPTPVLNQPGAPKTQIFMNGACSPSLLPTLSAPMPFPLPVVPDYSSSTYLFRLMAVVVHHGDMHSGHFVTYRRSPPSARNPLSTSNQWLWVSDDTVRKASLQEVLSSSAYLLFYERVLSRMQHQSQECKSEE
OTUD3 block: inhibitors of human OTUD3 deubiquitinase; OTU domain-containing protein 3 (Homo sapiens), Q5T2D3; purified OTUD3, Ub-rhodamine fluorescence, 2 h; inhibition, % at 25 µM; 47,000 compounds, 0.7% hits
USP28 block: inhibitors of human USP28 deubiquitinase | Ubiquitin carboxyl-terminal hydrolase 28 (Homo sapiens), Q96RU2 | purified USP28, Ub-rhodamine cleavage fluorescence, 30 min | inhibition, % at 25 µM | 47,000 compounds, 3% hits
USP17 inh: inhibitors of human USP17 deubiquitinase | purified USP17, Ub-rhodamine cleavage fluorescence, 3 h | Ubiquitin carboxyl-terminal hydrolase 17-like protein 5 (Homo sapiens), A8MUK1 | inhibition, % at 50 µM | 47,000 compounds, 6.5% hits
Active calls of the source: *. No stated cut-off is given here; in the data, active means inhibition above about 30%; inactive means the rest.

SMILES | USP30 block | OTUD3 block | USP28 block | USP17 inh
O=S(=O)(c1cc(-c2nnc(C3CCC3)o2)co1)N1CCCCC1 | 4 | 27 | 10 | 2
COc1ccc(Cl)cc1Nc1cc(C)c2ccccc2n1 | 16 | 7 | 4 | 11
COc1ccc(C(=O)CSc2nnc(COc3c(C)cccc3C)n2C)cc1OC | 10 | -2 | -1 | 25
Cc1cc(C)cc(N(CCC(=O)Nc2ccc(N3CCOCC3)cc2)S(=O)(=O)c2ccc(Cl)cc2)c1 | 41* | 35* | 13 | 32*
COc1ccc2[nH]c3c(N4CCN(c5ccccc5F)CC4)ncnc3c2c1 | 10 | 16 | 7 | 41*
N#C/C(=C\c1cc2ccccc2nc1N1CCCCC1)c1ccc([N+](=O)[O-])cc1 | -221 | -60 | -102 | -146
O=C(CSc1nnc(Cc2ccccc2)o1)N1CCc2ccccc21 | 11 | -2 | -3 | 42*
COc1cccc(C(=O)Oc2ccc3c(C)c(C)c(=O)oc3c2)c1 | 13 | 10 | 10 | 49*
CC(C)c1noc(-c2ccc(OCC(=O)N3CCN(c4ccccc4F)CC3)cc2)n1 | 0 | 1 | -2 | 4
O=C(CSc1nnc(-c2ccc3c(c2)OCCO3)o1)N1CCCc2ccccc21 | 27 | 7 | 14 | -31
CC(=O)c1ccc(NC(=O)CCn2c(=O)c3cccn3c3ccccc32)cc1 | -245 | -21 | -1 | 43*
O=c1ccc(-c2noc(-c3ccc4c(c3)OCO4)n2)c[nH]1 | -17 | -3 | -13 | -7
COc1ccc(C(C)=O)c2cc(C#N)oc12 | 2 | 0 | -2 | 30*
O=C(Cc1nnc(NC(=O)Nc2ccc3c(c2)OCO3)s1)NCc1ccccc1 | 6 | 7 | 8 | 8
COc1ccc(-c2ocnc2C(=O)NCc2cccc(OC)c2)cc1 | 23 | 11 | 44* | 22
O=C(CSc1nc(-c2ccccc2)c2ccccc2n1)NCCc1ccccc1 | 18 | 22 | 29 | 31*
Cc1ccc(C)c(NC(=O)CCc2c(C)nn(-c3cc(N4CCOCC4)ncn3)c2C)c1 | 34* | 8 | 6 | 20
COc1ccc2nc(NC(=O)CCCOc3ccc(C(C)=O)cc3)sc2c1 | -37 | -11 | 2 | -5
Cc1ccc(-n2nnc3c(=O)n(CC(=O)Nc4cc(C)on4)cnc32)cc1 | -6 | -6 | -5 | 32*
Cc1ccc2nc(NC(=O)c3ccccc3Cl)[nH]c(=O)c2c1 | -13 | -1 | -6 | 46*
Cc1nc(-c2noc3ccc(C(=O)NC4CCCC4)cc23)co1 | 33* | 14 | 17 | 32*
COc1ccc(NC(=O)CSc2nc3ccccc3c3nc(C)nn23)cc1OC | 32* | 20 | 19 | 37*
Cc1ccc(-c2nc3c(c(=O)c4ccccc4n3C)c(=O)n2-c2ccc(F)cc2)cc1 | 7 | -5 | -2 | 43*
O=C(Nc1cccc(-c2ccc(N3CCOCC3)nn2)c1)c1ccc2ccccc2c1 | -14 | -6 | 4 | -3
CN1C(=O)CO[C@H](c2ccc(NC(=O)c3cccc(C#N)c3)cc2)[C@H]1CO | 10 | -1 | -6 | 19
SMILES | USP30 block | OTUD3 block | USP28 block | USP17 inh
c1ccc(-c2nc(N3CCOCC3)c3sccc3n2)cc1 | 0 | -3 | 3 | -3
CC(=O)N1CCc2cc(S(=O)(=O)NCCC(=O)NCc3ccc(F)cc3)ccc21 | -10 | -4 | -2 | -5
CCn1c(SCc2nc(-c3ccccc3)no2)nnc1-c1ccc2c(c1)OCCO2 | 15 | 8 | 8 | 6
c1ccc(-n2nnc(-c3noc(-c4ccccn4)n3)c2-c2ccncc2)cc1 | 4 | -6 | 20 | 64*
COc1cccc(N2CC(NS(=O)(=O)c3ccc4ccccc4c3)CC2=O)c1 (stereo unspecified) | 33* | 13 | 20 | 28
CCn1c(SCc2ccc(C#N)cc2)nnc1-c1cnccn1 | 1 | 0 | 21 | -7
COc1ccc(C)cc1NC(=O)C1CC(=O)Nc2nc(SCc3ccccc3)nn21 (stereo unspecified) | -6 | 8 | 6 | 53*
Cc1ccc(CC(=O)NC(C)C(=O)Nc2nc3ccccc3[nH]2)cc1 (stereo unspecified) | 24 | 20 | 13 | 12
COc1cccc(NC(=O)CSc2nnc(-c3cc4cccc(OC)c4o3)n2C)c1 | 50* | 11 | 7 | 60*
CS(=O)(=O)Nc1ccc2c(c1)nc1n2CCN(C2CCCC2)C1 | -401 | -93 | -100 | -112
COc1ccc2c(C(O)CN3CCN(c4ccc(F)cc4)CC3)c[nH]c2c1 (stereo unspecified) | -40 | -14 | -9 | -20
Cc1ccccc1-c1cc(CC2(C(=O)O)CCCN(C(=O)C3CCCC3)C2)on1 (stereo unspecified) | 9 | 5 | 8 | 15
COc1cc2c(=O)n(CCC(=O)NCc3ccco3)c(=O)n(CC(=O)Nc3c(C)cccc3C)c2cc1OC | 30* | 50* | 65* | 61*

High-throughput results from PubChem BioAssay.
